Test results from PubChem BioAssay (Tox21).
“And” between values parts separate entries of the source, which are not always exact repeats. Equal values may be shown once. Records with an inconclusive call do not appear. Entries that show only a call come without a potency. More than one record can exist for a structure, and the calls need not agree. The source made the active and inactive calls. Unless noted, calls come from the whole dose curve.

assay: qHTS assay for small molecules that induce genotoxicity in human embryonic kidney cells expressing luciferase-tagged ATAD5 - cell viability (AID 651634); conditions: HEK293T ATAD5-luc cells viability, CellTiter-Fluor, 15.5 h; series mostly up to 83.3 µM; note: nearly all actives have a fitted effect of over 25% in size
Method in brief: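 Quantitative high-throughput format. HEK293T cells expressing ATAD5 fused to luciferase were plated at 2,000 cells/well and treated 15.5 hr with compound versus DMSO. Viability was determined by fluorescent live-cell protease substrate, 30 min at 37C.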

Structure (SMILES)	Potency
Nc1cc(Cl)cc(Cl)c1	inactive
Clc1cnc(Oc2ccc(Oc3ncc(Cl)cc3Cl)cc2)c(Cl)c1	inactive
O=S(=O)(O)OOS(=O)(=O)O	inactive
O=C(O)c1cc(Oc2ccc(C(F)(F)F)cc2Cl)ccc1[N+](=O)[O-]	inactive
CNC(=O)O/N=C/C(C)(C)S(C)(=O)=O	inactive
OCc1ccco1	inactive
CN(C)CCC#N	inactive
OCCCCO	inactive
CC12CC1(C)C(=O)N(c1cc(Cl)cc(Cl)c1)C2=O (centres undefined)	inactive
Oc1c(Br)cc(Br)cc1Br	inactive
CN1C(=O)CCS(=O)(=O)C1c1ccc(Cl)cc1 (centres undefined)	inactive
CC[N+](=O)[O-]	inactive
COP(=S)(OC)SCN1C(=O)c2ccccc2C1=O	inactive
Sc1ccccc1	inactive
ClCCOCCCl	inactive
C[C@]12CC[C@H](O)CC1=CC[C@@H]1[C@@H]2CC[C@]2(C)C(=O)CC[C@@H]12	inactive
CNC(=O)O/N=C/C(C)(C)SC	inactive
[N-]=[N+]=CC(=O)OC[C@H](N)C(=O)O	inactive
Nc1ccc(N)cc1	inactive
C=CC(=O)OCCCCCC(C)C	inactive
C[C@H]1C(=O)O[C@@H]2CCN3CC=C(COC(=O)[C@](C)(O)[C@]1(C)O)[C@H]23	inactive
OC[C@@H](O)[C@H]1O[C@@H]2O[C@H](C(Cl)(Cl)Cl)O[C@@H]2[C@H]1O	inactive
CCCCCCCCCCCCCCCCCC(=O)O	inactive
O=P1(NCCCl)OCCCN1CCCl (centres undefined)	inactive
Cc1ccccc1N	inactive
Cc1ccc(N=C=O)cc1N=C=O	inactive
Cc1cccc(N)c1	inactive
C=C(C)C(=O)OCC(CC)CCCC (centres undefined)	inactive

assay: qHTS assay for small molecule disruptors of the mitochondrial membrane potential - cell viability (AID 720634); conditions: HepG2 viability, ATP luminescence (CellTiter-Glo), 1 h; series mostly up to 83.2 µM;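 note: human HepG2 liver cancer cells; nearly all actives have a fitted effect of over 20% in size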
Method in brief: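 Same-well counter-screen: following the MMP dye addition, CellTiter-Glo was added to 1 hr compound-treated HepG2 cells and luminescence read after 30 min at room temperature.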

Structure (SMILES)	Potency
Nc1cc(Cl)cc(Cl)c1	inactive
Clc1cnc(Oc2ccc(Oc3ncc(Cl)cc3Cl)cc2)c(Cl)c1	inactive
O=C(O)c1cc(Oc2ccc(C(F)(F)F)cc2Cl)ccc1[N+](=O)[O-]	inactive
CNC(=O)O/N=C/C(C)(C)S(C)(=O)=O	inactive
OCc1ccco1	inactive
CN(C)CCC#N	inactive
OCCCCO	inactive
Oc1c(Br)cc(Br)cc1Br	inactive
CN1C(=O)CCS(=O)(=O)C1c1ccc(Cl)cc1 (centres undefined)	inactive
CC[N+](=O)[O-]	inactive
COP(=S)(OC)SCN1C(=O)c2ccccc2C1=O	inactive
COc1cc(-c2ccc(N)c(OC)c2)ccc1N	inactive
Sc1ccccc1	inactive
NNc1ccccc1	inactive
ClCCOCCCl	inactive
C[C@]12CC[C@H](O)CC1=CC[C@@H]1[C@@H]2CC[C@]2(C)C(=O)CC[C@@H]12	inactive
CNC(=O)O/N=C/C(C)(C)SC	inactive
C=CC(=O)OCC(CC)CCCC (centres undefined)	inactive
[N-]=[N+]=CC(=O)OC[C@H](N)C(=O)O	inactive
Nc1ccc(N)cc1	inactive
C=CC(=O)OCCCCCC(C)C	inactive
OC[C@@H](O)[C@H]1O[C@@H]2O[C@H](C(Cl)(Cl)Cl)O[C@@H]2[C@H]1O	inactive
CCCCCCCCCCCCCCCCCC(=O)O	inactive
O=P1(NCCCl)OCCCN1CCCl (centres undefined)	inactive
Cc1ccccc1N	inactive
Cc1ccc(N=C=O)cc1N=C=O	inactive
Cc1cccc(N)c1	inactive

assay: qHTS assay for small molecule disruptors of the mitochondrial membrane potential (AID 720635; active = well fitted curve in the direction sought with a large enough effect in the repeat runs; an effect the other way counts as inactive or inconclusive; note: potency is the fitted concentration of half-maximal effect); conditions: HepG2 mitochondrial membrane potential, Mito-MPS dye ratio; series mostly up to 83.2 µM
Method in brief: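 Mitochondrial membrane potential tracked with Mito-MPS dye, red aggregates (ex 540/em 590 nm) against green monomers (ex 490/em 535 nm). Compound treatment 1 hr at 37C, dye 30 min in HepG2.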

Structure (SMILES)	Potency
Nc1cc(Cl)cc(Cl)c1	inactive
Clc1cnc(Oc2ccc(Oc3ncc(Cl)cc3Cl)cc2)c(Cl)c1	10.7 µM (active) and 48.6 µM (active)
O=C(O)c1cc(Oc2ccc(C(F)(F)F)cc2Cl)ccc1[N+](=O)[O-]	inactive
CNC(=O)O/N=C/C(C)(C)S(C)(=O)=O	inactive
OCc1ccco1	inactive
CN(C)CCC#N	inactive
OCCCCO	inactive
Oc1c(Br)cc(Br)cc1Br	48.7 µM (active) and 54.5 µM (active)
CN1C(=O)CCS(=O)(=O)C1c1ccc(Cl)cc1 (centres undefined)	inactive
COP(=S)(OC)SCN1C(=O)c2ccccc2C1=O	inactive
Sc1ccccc1	inactive
NNc1ccccc1	inactive
ClCCOCCCl	inactive
C=CC(=O)OCC(CC)CCCC (centres undefined)	inactive
[N-]=[N+]=CC(=O)OC[C@H](N)C(=O)O	inactive
Nc1ccc(N)cc1	841 nM (active) and 5.47 µM (active) and 3.86 µM (active)
C=CC(=O)OCCCCCC(C)C	inactive
OC[C@@H](O)[C@H]1O[C@@H]2O[C@H](C(Cl)(Cl)Cl)O[C@@H]2[C@H]1O	inactive
CCCCCCCCCCCCCCCCCC(=O)O	inactive and 54.1 µM (active)
O=P1(NCCCl)OCCCN1CCCl (centres undefined)	inactive
Cc1ccccc1N	inactive
Cc1ccc(N=C=O)cc1N=C=O	19.8 µM (active)
Cc1cccc(N)c1	inactive

assay: qHTS assay to test for compound auto fluorescence at 590 nm (red) in HepG2 cells (AID 720674; active = well fitted curve in the direction sought with a large enough effect in the repeat runs; an effect the other way counts as inactive or inconclusive); conditions: HepG2 autofluorescence, red 540/590 nm, 1 h; series mostly up to 91.3 µM
Method in brief: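 We screened compounds on adherent HepG2 cells, incubating them for an hour at 37 C in 5% CO2 before reading emission at 590 nm under 540 nm excitation; values reflect equivalence to Rose Bengal sodium fluorescence.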

Structure (SMILES)	outcome
Nc1cc(Cl)cc(Cl)c1	inactive
Clc1cnc(Oc2ccc(Oc3ncc(Cl)cc3Cl)cc2)c(Cl)c1	inactive
O=S(=O)(O)OOS(=O)(=O)O	inactive
O=C(O)c1cc(Oc2ccc(C(F)(F)F)cc2Cl)ccc1[N+](=O)[O-]	inactive
CNC(=O)O/N=C/C(C)(C)S(C)(=O)=O	inactive
OCc1ccco1	inactive
CN(C)CCC#N	inactive
OCCCCO	inactive
CC12CC1(C)C(=O)N(c1cc(Cl)cc(Cl)c1)C2=O (centres undefined)	inactive
Oc1c(Br)cc(Br)cc1Br	inactive
CN1C(=O)CCS(=O)(=O)C1c1ccc(Cl)cc1 (centres undefined)	inactive
CC[N+](=O)[O-]	inactive
COP(=S)(OC)SCN1C(=O)c2ccccc2C1=O	inactive
COc1cc(-c2ccc(N)c(OC)c2)ccc1N	inactive
Sc1ccccc1	inactive
NNc1ccccc1	inactive

Structure (SMILES)	outcome
ClCCOCCCl	inactive
C[C@]12CC[C@H](O)CC1=CC[C@@H]1[C@@H]2CC[C@]2(C)C(=O)CC[C@@H]12	inactive
CNC(=O)O/N=C/C(C)(C)SC	inactive
C=CC(=O)OCC(CC)CCCC (centres undefined)	inactive
[N-]=[N+]=CC(=O)OC[C@H](N)C(=O)O	inactive
Nc1ccc(N)cc1	inactive
C=CC(=O)OCCCCCC(C)C	inactive
C[C@H]1C(=O)O[C@@H]2CCN3CC=C(COC(=O)[C@](C)(O)[C@]1(C)O)[C@H]23	inactive
OC[C@@H](O)[C@H]1O[C@@H]2O[C@H](C(Cl)(Cl)Cl)O[C@@H]2[C@H]1O	inactive
CCCCCCCCCCCCCCCCCC(=O)O	inactive
O=P1(NCCCl)OCCCN1CCCl (centres undefined)	inactive
Cc1ccccc1N	inactive
Cc1ccc(N=C=O)cc1N=C=O	inactive
Cc1cccc(N)c1	inactive
C=C(C)C(=O)OCC(CC)CCCC (centres undefined)	inactive
